Source: PubChem BioAssay

Target: Concanavalin-A (Canavalia ensiformis) (UniProt P02866)
Test: compounds binding concanavalin A lectin – biochemical, small-molecule microarray, Alexa647 label, 635 nm, artefact control for SMM control protein annotation, primary screen (AID 1127);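 note: z combines 667 nm emission intensity with signal-to-noise across three replicate slides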
Settings: ConA-A647 binding fluorescence, higher = more signal

Sequence of Concanavalin-A (Canavalia ensiformis) (P02866 whole entry, looked up): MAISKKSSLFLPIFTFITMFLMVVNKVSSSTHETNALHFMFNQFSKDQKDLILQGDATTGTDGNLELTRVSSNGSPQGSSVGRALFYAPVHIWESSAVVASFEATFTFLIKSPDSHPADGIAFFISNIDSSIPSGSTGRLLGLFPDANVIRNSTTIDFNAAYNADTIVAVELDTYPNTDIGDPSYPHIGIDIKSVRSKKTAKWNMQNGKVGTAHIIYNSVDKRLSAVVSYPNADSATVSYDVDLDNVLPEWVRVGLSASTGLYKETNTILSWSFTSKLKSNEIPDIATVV

Row | Structure (SMILES) | composite z-score
1 | COc1ccc(C(=O)Nc2ccc(CN3C(=O)[C@@]4(O[C@@H](CC(=O)N5CCC[C@H]5CO)[C@H]([Si](C)(C)c5ccc(OC)cc5)[C@H]4C)c4ccccc43)cc2)cc1 | 1.08
2 | CN1C(=O)C2C=CC(C(O)C3=C[C@H]4C[C@@H](C3)C4(C)C)N(Nc3ccccc3)C2C1=O (stereo partly specified) | 0.782
3 | CS(=O)(=O)CCOC(=O)C1=CC(CCCO)=CC(c2ccc(CN3CCCC3)cc2)N(Cc2cc3c(cc2Br)OCO3)C=C1C(=O)OCCS(C)(=O)=O (stereo unspecified) | 1.08
4 | COC(=O)[C@@]1(Cc2ccc(OC)cc2)[C@H]2c3cc(C(=O)N4CCCC4)n(Cc4ccccc4)c3C[C@H]2CN1C(=O)c1ccccc1 | 1.08
5 | C[N+](C)(C)CCCCNC(=O)[C@H]1C[C@H]2C(=O)N[C@@H](Cc3ccccc3)C(=O)N2[C@H]1c1ccc(O)cc1 | 0.274
6 | C[C@]1(C(=O)NC2CC2)c2ccccc2C(=O)N(Cc2cc(C(F)(F)F)cc(C(F)(F)F)c2)[C@H]1c1ccc(CO)cc1 | 0.835
7 | CCCC#C[Si](O[C@H](CC)c1cn([C@H](CO)Cc2ccccc2)nn1)(C(C)C)C(C)C | 0.632
8 | CC(=O)N1Cc2ccccc2C[C@@]2(COC(c3ccc(OCCCO)cc3)=N2)C1=O | 1.15
9 | CC(C)(C)OC(=O)CC[C@@]1(C(=O)NCCN2CCOCC2)N=C(c2ccc(OCCCO)cc2)O[C@@H]1c1ccccc1N=[N+]=[N-] | 0.289
10 | CN1C(=O)C2C=CC(C(O)c3ccccc3)N(Nc3ccccc3)C2C1=O (stereo unspecified) | 0.142
11 | CC(=O)n1cc(C(O)C2C=CC3C(=O)N(C)C(=O)C3N2Nc2ccccc2)c2ccccc21 (stereo unspecified) | 0.897
